Reference: PubChem BioAssay (NCATS)
Records with an inconclusive call do not appear. Values without a mark were called inactive. The source made the active and inactive calls. Calls follow the shape of the dose curve; as a rule, active = well fitted inhibition curve with a large enough effect; inconclusive = small, poorly fitted or top-dose-only effect; inactive = flat fitted curve, though single readings scatter.

test system: CRL-7250; experiment: Cytotoxic Profiling of Annotated Libraries Using Quantitative High-Throughput Screening (AID 1296008); details: Five cell lines viability, CellTiter-Glo ATP luminescence, 48-72 h; max response: stronger effect = lower value; also: nearly all actives have a fitted effect of over 60% in size
In short: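 Compounds were pin-transferred onto cells and incubated 48 or 72 hr at 37 degree Celsius, 95% humidity. CellTiter-Glo was added, plates sat 10 min at room temperature, then ATP-coupled luminescence was imaged as the viability read-out.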
% is scaled to controls: 0 for no effect and ±100 for the full control effect; potency is read from the fitted curve at half-maximal effect.

Going from `COc1cc2c(c(OC)c1CC=C(C)C)C[C@H](c1ccc(O)cc1O)CO2` to `Cc1nc2ccc(Oc3ccc(F)cc3)cc2c(=O)n1C[C@H]1CCCN(C(C)C)C1`, the max response rises from -5.34% to -2.55%.

First: O=C(N/N=C/c1ccc(O)c(O)c1)c1cc2ccccc2cc1O
Second: Cc1c(NC(=O)c2cc(C(N)=O)nc3cc(F)ccc23)c(C(F)(F)F)nn1Cc1ccc(C#N)cc1
The max response of the first is lower: -27.6% for the first, -21.4% for the second.

Going from `Cc1c(F)cc(C(=O)NC2CC2)cc1-c1c(F)cn2c(C(C)(C)C)nnc2c1F` to `O=C(CCc1ccccc1)N1CCC(O)(Cn2cnc3cc(Cl)ccc3c2=O)CC1`, the max response rises from -14.4% to -1.98%.

Going from `C=C(C(=O)O)C1CC(O)C2(C)CCCC(=C)C2C1` (centres undefined) to `COC(=O)CCC(=O)OC[C@]1(C)CCC[C@@]2(C)C3CC[C@]4(C)C=CC3(CCC12)C4` (some centres undefined), the max response rises from -4.23% to -4.15%.

Going from `CC1(C=O)CC[C@]2(C(=O)O[C@@H]3O[C@H](CO)[C@@H](O)[C@H](O)[C@H]3O)CC[C@]3(C)C(=CCC4[C@@]5(C)C[C@H](O)[C@H](O[C@@H]6OC[C@@H](O)[C@H](O)[C@H]6O)[C@@](C)(CO)C5CC[C@]43C)C2C1` (some centres undefined) to `COC(=O)C1=CO[C@@H](O[C@@H]2O[C@H](CO[C@@H]3O[C@H](COC(=O)/C=C/c4cc(OC)c(O)c(OC)c4)[C@@H](O)[C@H](O)[C@H]3O)[C@@H](O)[C@H](O)[C@H]2O)[C@@H]2C(CO)=CC[C@H]12`, the max response rises from -5.25% to -3.63%.

First: CC1=C(C(=O)O)/C(=C\CO[C@@H]2O[C@H](CO)[C@@H](O)[C@H](O)[C@H]2O)C(OC(=O)/C=C/c2ccc(O)cc2)C1 (some centres undefined)
Second: CC(=O)CCC1=C(C)C(O[C@@H]2O[C@H](CO)[C@@H](O)[C@H](O)[C@H]2O)C(O)CC1(C)C (some centres undefined)
The max response of the first is lower: -18% for the first, -13.4% for the second.

`C/C1=C\CC[C@H](C)CCO[C@@H]2O[C@H](CO[C@@H]3OC[C@](O)(COC1=O)[C@H]3O)[C@@H](O)[C@H](O)[C@H]2O` was tested, and the outcome was “inactive”.

For `Nc1ccc(-c2cccc3c(=O)cc(N4CCOCC4)oc23)cc1`, the Potency was 5.8 µM (active).
